Assay results: the supplement of paper PMC5499739
The full ranking holds about 16,000 sequences; the median of “Z-score” is about -0.37, and the highest 2% start at about 3.2. The sample as a whole holds a higher share of the highest values than the screen did.

test system: RBM10 RRM1-ZnF (GST-tagged construct); test: RNAcompete 7-mer binding Z-score; higher = stronger binding preference
Description: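 RNAcompete: 20 pmol GST-tagged RBM10 RNA-binding constructs were incubated with a designed RNA pool of about 241,000 sequences up to 41 nt (1.5 nmol) on glutathione beads for 30 min at 4 °C and washed. Bound RNAs were identified by microarray hybridisation. Each RNA 7-mer is scored by a one-sided Z-score of its enrichment, computed over probes that contain the 7-mer within longer pool sequences.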

Point of comparison: AUGGCAU, “RNAcompete 7-mer binding Z-score” value 0.514. Against it:
- CACCUUG — lower, -0.516
- ACUAGUG — lower, 0.0983
- GUACCAG — lower, -0.035
- ACCAGGA — higher, 0.823
- CGCGGCG — higher, 1.25
- CGCCAUA — lower, -0.594
- UGAGGGC — higher, 2.27
- CGAGGGU — higher, 3.7
- UGAGGGG — higher, 3.64
- CGAGGGC — higher, 1.06
- CGAGGGA — higher, 2.84
- UGAGGCU — lower, 0.3
- CGAGGUU — higher, 0.846
- AGAGGGU — higher, 2.22
- UGAGGGA — higher, 4.02
- UGAGAGG — higher, 1.94
- UGAGGGU — higher, 3.48
- UGAGGAG — higher, 1.86
- UAGCGGC — lower, -0.132
- AGAUGAU — lower, 0.287
- UGACUCC — lower, -0.652
- AUUUAAC — lower, -0.561
- GGGAGAU — higher, 2.7
- CGAAGCU — lower, -0.691
- GUCAGCU — lower, -0.425
- AGUGCCG — lower, -0.11
- UCGCAAU — lower, -0.545
- CGAACGA — lower, -0.123
- GGGCAUA — higher, 1.66
- AUACACC — lower, -0.795
- CUGAGGC — lower, -0.0155
- GGAGGCU — higher, 1.41
- GGAGGAU — higher, 2.46
- GGAGGGU — higher, 3.97
- CCCAAUG — lower, -0.662
- CUAGGGG — higher, 2.46
- GUAGGGA — higher, 3.87
- AUAGGUG — higher, 2.64
- GUAGGGC — higher, 2.49
- GUAGGGU — higher, 4.46
- GUAGGGG — higher, 4.54
- UUAGGGG — higher, 2.4
- UUAGGGU — higher, 2.78
- AUAGGGG — higher, 3.9
- AUAGGCG — higher, 0.781
- UUAGGGA — higher, 2.03
- CUAGGGU — higher, 2.25
- GCAUACU — lower, -0.694
- UACAGGU — higher, 0.881
- AUAGCAG — lower, 0.358
- ACUCGGG — higher, 0.667
- ACAACCA — lower, -0.464
- CAAUGUC — lower, -0.75
- GAGACCA — lower, -0.126
- GACUAAC — lower, -0.626
- UCCUUGC — lower, -0.733
- GACUGGG — higher, 2.42
- AUAGGGC — higher, 1.72
- GUAGGAC — higher, 1.4
- GUAGGAG — higher, 3.43
- AUAGGGU — higher, 3.61
- CUAGGAG — higher, 0.608
- AUAGGGA — higher, 2.86
- CCAGCAA — lower, -0.617
- UUAAAAA — lower, -0.444
- GGCCUGC — lower, -0.428
- AAAAGCG — lower, 0.378
- ACUUCUC — lower, -0.841
- UAUAAUA — lower, -0.412
- CGCGUGC — lower, -0.223
- ACGGGGC — higher, 2.26
- ACGGGGG — higher, 3.27
- GCGGGUG — higher, 3.17
- ACGGGUU — higher, 2.65
- ACGGGUC — higher, 1.19
- ACGGGUG — higher, 3.39
- ACGGGGA — higher, 3.04
- ACCGGGU — higher, 0.631
- ACGGGGU — higher, 4.07
- CUCAAUC — lower, -0.769
- ACGCUCG — lower, -0.636
- UUUUAUC — lower, -0.873
- CAGCCUG — lower, -0.513
- GGAGUGG — higher, 4.84
- GGAGUGA — higher, 2.38
- GAAGUGU — higher, 1.08
- GAAGUGC — lower, 0.29
- AGAGUGG — higher, 2.81
- GAAGUGG — higher, 3.46
- CGUCCCG — lower, -0.594
